Screening results (PubChem)
An excerpt weighted towards active compounds, which were near 11% of everything screened.
Pf growth 96h: inhibits malaria parasite growth, 96 h; AID 504834; Potency, µM (series often up to 28.7 µM), for the others: at the top dose activity change, negative = inhibition, actives largely listed as inhibitors; P. falciparum luciferase reporter growth, 96 h; 320,000 compounds, 6.9% hits; note: % is set by controls: 0 for no effect and ±100 for the full control effect
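Cell-based qHTS: luciferase-tagged P. falciparum in erythrocytes (2% hematocrit, 0.05% parasitemia final) incubated with compounds for 96 hours, 37 C, 5% CO2; luciferase detection reagent then added and luminescence measured.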
AMA1-RON2 inh: inhibitors of Plasmodium falciparum AMA1-RON2 interaction | AlphaScreen AMA1-biotinylated RON2 peptide binding | Potency, µM (top dose mostly 58.2 µM), for inactives: at the top dose activity change, negative = inhibition, actives largely listed as inhibitors | 360,000 compounds, 0.2% hits | AID 720542;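 note: 0% = vehicle wells and -100% = peptide control; nearly all actives have a fitted effect of over 45% in size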
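AMA1 (3D7) with his tag at 25 nM final met compounds first, then biotinylated RON2 peptide at 25 nM; detection used donor plus acceptor beads, 10 µg/mL apiece, read by AlphaScreen after 30 min at room temperature.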
Sm TGR block: S. mansoni TGR enzyme inhibition; Q962Y6; purified TGR, DTNB reduction, TNB absorbance 405 nm; Potency, µM (series often up to 114 µM), for the others: at the top dose activity change, negative = inhibition, actives largely listed as inhibitors; 360,000 compounds, 3% hits; AID 485364; note: % is set by controls: 0 for no effect and ±100 for the full control effect; nearly all actives have a fitted effect of over 60% in size
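Kinetic colorimetric format: TGR-catalysed, NADPH-driven DTNB reduction monitored via TNB absorbance. Enzyme dispensed at 20 nM; compound exposure 15 min at room temperature before reaction start.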
NS1 function inh: inhibitors of influenza NS1 protein function; 270,000 compounds, 0.4% hits; Potency, µM (titrated, usually from 46.1 µM), for inactives: top-dose activity, positive = more growth; AID 2326; calls by dose curve; note: actives are rising curves; nearly all actives have a fitted effect of over 50% in size
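Compounds were scored for reversing the slow growth caused by influenza A NS1 in S. cerevisiae, measured by optical density at 600 nm. Assay medium contained 2% galactose at pH 6.0; NS1-free yeast of the same strain were the positive control.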
Pf growth 48h: inhibits P. falciparum growth in the first generation, 48 h; P. falciparum luciferase growth in erythrocytes, 48 h; 310,000 compounds, 5.9% hits; Potency, µM (titrated, usually from 28.7 µM), inactives show at the highest dose activity change, negative = inhibition, most hits filed as inhibitors; note: % is set by controls: 0 for no effect and ±100 for the full control effect
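Luciferase-expressing parasites in RBCs, 2% Hct / 0.1% parasitemia final; RPMI 1640 + 0.5% Albumax; 37 C, 5% CO2, one generation; luminescence read-out, lower signal = inhibition.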
Starred values were filed as active, the others as inactive; u = inconclusive; x = not tested or not shown; [ ] = dose if it differs, or a comment. Unless noted, calls come from the whole dose curve; as a rule, active = well fitted curve in the direction sought with a large enough effect; inconclusive = small, poorly fitted or top-dose-only effect, or another doubt; inactive = no such curve, though single readings can be large; an effect the other way counts as inactive or inconclusive. Potency is the fitted concentration of half-maximal effect.

SMILES	Pf growth 96h	AMA1-RON2 inh	Sm TGR block	NS1 function inh	Pf growth 48h
CC(C)Oc1ccc(C(=O)Nc2cccc(S(=O)(=O)N3CCCC3)c2)cc1	x	0%	x	x	x
O=C(Nc1ccc(F)c(F)c1)c1cccnc1	10µM*	-7%	16%[11.4 µM]	-4%	x
O=C(O)/C=C/C(=O)c1c(-c2ccccc2)[nH]c2ccccc12	4.1µM*	5%	25µM*	11%	6.6µM*
CN(C)S(=O)(=O)c1cccc(C(=O)OCC(=O)Nc2sccc2C(N)=O)c1	3.7µM*	-5%	6%	-1%	1.9µM*
Cc1ccc(CN(C(=O)c2ccccc2C)C2CCS(=O)(=O)C2)o1 (stereo not given)	u	-2%	-31%	3%	2%
O=C(CCCN1C(=O)/C(=C/c2ccccc2Cl)SC1=S)NCCCN1CCOCC1	u	-5%	3%	20%	12µM*
CCOc1ccc(NC(=O)c2cn3c4c(ccc(Cl)c4c2=O)OC(C)C3)cc1 (stereo not given)	x	x	0%	x	x
CCCc1n(CC(O)COCC2CC=CCC2)c2ccccc2[n+]1C (stereo not given)	35%	-2%	0%[57.1 µM]	-2%	u
COc1ccccc1-c1ccc(SCc2ccc([N+](=O)[O-])cc2)nn1	u	-19%	18%	x	u
Cc1ccc(-n2c(C)cc(/C=N/NC(N)=S)c2C)cc1	126%	9%	-11%	4%	u
CCc1c(C)c2ccc(OCC(=O)NCC3CCC(C(=O)O)CC3)cc2oc1=O (stereo not given)	37%	-7%	-29%	18%	3%
CCCn1c(SC(C)C(=O)NCC2CCCO2)nc2cc(Cl)ccc2c1=O (stereo not given)	-21%	-11%	-2%	x	u
CCCN(CC(=O)Nc1ccccc1C)C(=O)c1cccc(S(=O)(=O)N2CCN(c3ccccc3)CC2)c1	u	-18%	3%	x	u
CCOc1ccc(-n2c(SCC(=O)Nc3cc(C)ccc3C)nc3c([nH]c4ccccc43)c2=O)cc1	x	x	3%	x	x
CCC(=O)c1ccc(OCC(=O)OCC(=O)NCC2CCCCC2)cc1	28%	-1%	1%	x	-1%
CC(C)CNc1nc(N)c([N+](=O)[O-])c(N2CCCCCC2)n1	10µM*	-17%	-1%	-92%	u
CC(C)(C)C(=O)Nc1nc2nc(-c3ccccc3)cc(=O)n2[nH]1	x	x	-2%	x	x
Cc1ccc(Cl)cc1NC1=C/C(=N\S(=O)(=O)c2cccs2)c2ccccc2C1=O	0.15µM*	4.5µM*	-17%	-51%	x
Cc1ccc(-c2nc3ccccc3[nH]2)cc1NC(=O)c1sc2cc(Cl)ccc2c1Cl	u	-1%	3%	-23%	3.3µM*
Cc1ccc2cc(CN(CC(C)C)S(=O)(=O)c3cccc4nonc34)c(=O)[nH]c2c1	10µM*	-2%	-2%	19%	u
COc1ccccc1-c1ccc(SCc2cccc(C)c2)nn1	12µM*	15%	4%	x	10µM*
CC1CCC(NC(=O)c2ccc(NC(=O)CC3SC(N4CCCC4)=NC3=O)cc2)CC1 (stereo not given)	29%	8%	1%	x	41%
CCn1c(SCc2ccc(F)cc2)nnc1-c1nn(-c2ccccc2)ccc1=O	5.2µM*	3%	1%	1%	u
CSc1nc(NCCCO)c2c3c(sc2n1)CN(C)CC3	5.2µM*	3%	-16%	-2%	u
COc1cc(O)c(C(CCN2CCOCC2)c2ccc(N(C)C)cc2)c(OC)c1 (stereo not given)	7.4µM*	20µM*	u	-11%	4.7µM*
SMILES	Pf growth 96h	AMA1-RON2 inh	Sm TGR block	NS1 function inh	Pf growth 48h
CCOC(=O)N1CCN(C(=O)Cc2ccccc2[N+](=O)[O-])CC1	-26%	6%	-1%	-17%	-3%
Fc1cccc(CSc2ncnc3c2ncn3C2CCCCO2)c1 (stereo not given)	x	38%	x	x	x
COc1cccc(-n2nnnc2SCC(=O)Nc2ccccc2OC)c1	9.3µM*	1%	-21%	4%	18%
O=C(O)c1ccccc1C(c1ccc(O)cc1)c1ccc(O)cc1	-1%	1%	u	6%	-14%
CC(=O)c1cc2c(cc1N(C(=O)Cn1nnc3ccccc31)C(C(=O)NCCC(C)C)c1cccnc1)OCO2 (stereo not given)	3%	-2%	-4%	1%	u
NC(=O)c1nsc(C(=O)N(c2ccccc2)C(C(=O)NC2CCCC2)c2ccncc2)c1N (stereo not given)	18%	0%	6%	3%	29%
O=C(O)c1cc(Nc2nc(N3CCOCC3)nc(N3CCOCC3)n2)ccc1Cl	-8%	-9%	4%	9%	-8%
